HT1080NT lethal = kills 2HG-producing HT-1080-NT fibrosarcoma cells; HT-1080-NT fibrosarcoma viability, CellTiter-Glo ATP luminescence, 48 h; Potency, µM (highest dose often 46.1 µM), usual class: cytotoxic; actives 1.6% (n = 360,000);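 further: NT is the 2HG producing partner of a matched IDH1 knockdown line; nearly all actives have a fitted effect of over 55% in size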
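HT-1080-NT; 750 cells/well; 5% FBS RPMI; 48 h compound, 37 degrees C; CellTiter-Glo luminescence; curve fitting and curve-class assignment.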
TDP1 cell noCPT = qHTS for Inhibitors of human tyrosyl-DNA phosphodiesterase 1 (TDP1): qHTS in cells in absence of CPT; Potency, µM (doses to about 46.2 µM), usual class: inhibitors; AID 686978, 2013; actives 15% (n = 420,000); DT40 Tdp1-/- hTDP1 cells, no CPT, ATP luminescence, 48 h; further: nearly all actives have a fitted effect of over 55% in size
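Chicken DT40 Tdp1-/- cells stably complemented with human TDP1 were seeded at 400 cells/well with DMSO in place of 20 nM camptothecin. After compound pinning, cells grew at least 48 hr at 37 °C; viability read by CellTiter-Glo luminescence.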
DT40 TDP1 CPT = DT40-hTDP1 cell growth loss with CPT; actives 12% (n = 420,000); Potency, µM (doses to about 46.2 µM), usual class: inhibitors; AID 686979; chicken DT40 Tdp1-/-;hTDP1 cells + 20 nM CPT, ATP luminescence, 48 h; further: nearly all actives have a fitted effect of over 55% in size
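Chicken DT40 Tdp1-/- cells complemented with human TDP1, 400 cells/well, exposed to compounds plus 20 nM camptothecin for at least 48 h at 37 C; viability read as ATP content by CellTiter-Glo luminescence.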
IL1B secr inh = inflammasome signaling inhibition, IL-1 beta readout | THP-1 LPS/ATP IL-1B secretion, AlphaLISA, 16 h; stronger effect = lower value | activity change, % at 57.5 µM | actives 4.7% (n = 360,000) | AID 743279; in the data active means activity change below about -50%; inconclusive means mostly about -30% to -49%
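THP-1 cells pretreated 1 hr with compounds (up to 57.5 uM final), then stimulated with LPS (250 ng/mL final) plus ATP (1.25 mM final); secreted IL-1B measured by AlphaLISA after 16 hr, decreased signal indicating inhibition.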
HT1080 IDH1KD tx = toxicity to HT-1080 IDH1 knockdown cells (counter line); HT-1080 IDH1 knockdown viability, ATP luminescence, 48 h; Potency, µM (top dose mostly 46.1 µM), actives largely listed as cytotoxic; actives 2% (n = 360,000)
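Cytotoxicity counter-line: IDH1KD HT-1080, 48 h, CellTiter-Glo. Curves classed by r2, magnitude and activity.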
A number is an active result; 0 = inactive; ? = inconclusive; - = no result shown; [ ] = remark or other dose. Sampled rows, rich in hits. Any-hit rate of the full collection: about 19%. Unless noted, the call rests on the fitted dose curve; in most records, active means well fitted curve in the direction sought with a large enough effect; inconclusive means small, poorly fitted or top-dose-only effect, or another doubt; inactive means no such curve, though single readings can be large; an effect the other way counts as inactive or inconclusive.

SMILES	HT1080NT lethal	TDP1 cell noCPT	DT40 TDP1 CPT	IL1B secr inh	HT1080 IDH1KD tx
O=C(C=C1NCCN1)c1ccccc1	0	0	0	0	0
CN(C)c1ccc(/C=N/NC(=S)NCc2ccco2)cc1	0	18µM	?	0	0
COC(=O)c1ccc(NC(=O)c2ccc3nccnc3c2)cc1	0	29µM	0	0	0
CC(C)c1ccc(S(=O)(=O)c2nnn3c2nc(N2CCN(C)CC2)c2sccc23)cc1	-	?	16µM	-	-
CCC(CC)C(=O)Nc1cccc(C(=O)Nc2nccs2)c1	0	23µM	?	0	0
O=C(CSC1CC(=O)N(c2ccc(C(=O)O)cc2)C1=O)Nc1ccc2ccccc2c1 (stereo unspecified)	0	?	?	0	0
O=C(Nc1ccc2c(c1)OCO2)C1Cc2ccccc2CN1S(=O)(=O)c1cccs1 (stereo unspecified)	0	?	0	0	0
Cc1cccn2c(=O)c3cc(C(=O)NCc4cccnc4)c(=N)n(C(C)C)c3nc12	0	?	0	0	0
CCOc1ccccc1N(CC(=O)Nc1ccccc1Br)S(=O)(=O)c1ccccc1	0	?	?	0	0
CCOC(=O)Nc1ccc2c(c1)N(C(=O)CN(CC)CC)c1ccccc1CC2	0	?	?	0	0
CCN(Cc1nc(-c2ccccc2)no1)C(=O)c1ccco1	0	0	0	0	0
COc1ccc(/C=N/NC(=O)CCCOc2ccc(Cl)cc2Cl)cc1[N+](=O)[O-]	0	16µM	?	0	0
CC(OC(=O)Cn1cnc2c1c(=O)n(C)c(=O)n2C)C(=O)NC1CCCCC1C (stereo unspecified)	0	0	0	0	0
COc1ccc(N2CCC(CNC(=S)Nc3cc(C)ccc3C)C2)cc1 (stereo unspecified)	0	16µM	16µM	0	0
Cc1ccc(Cl)cc1NC(=O)COC(=O)CC(C)(C)CC1=NS(=O)(=O)c2ccccc2N1	-	26µM	18µM	-	-
COc1ccc(-c2cccc(-c3cc(=O)oc4cc5c(cc34)OCO5)c2)cc1	0	?	?	0	0
C#CCNC(=O)C[C@@H]1C[C@@]2(C(=O)OC)CCCCC=C2N(Cc2cccc3ccccc23)C1=O	0	?	?	0	?
CC(=O)/C(C#N)=C1\NC(=O)C(Cc2cc(Cl)ccc2Cl)S1 (stereo unspecified)	23µM	3.3µM	?	0	?
COc1ccccc1/C=C/c1nc(C#N)c(N2CCCCC2)o1	-	16µM	0	-	-
CN(C)C(=O)c1ccc(-c2ccc3ncnc(NCc4cccs4)c3c2)cc1	-	0	0	-	-
O=C(NCc1ccc(Cl)c(Cl)c1)c1cc(C2CCCCN2C(=O)OCCF)on1 (stereo unspecified)	?	23µM	23µM	0	?
COc1ccc(-n2nc(C(=O)NCc3ccc(F)cc3Cl)c3c4ccccc4n(C)c3c2=O)cc1Cl	-	0	0	-	-
CCn1c(=O)c2cc(C(=O)NC(C)C)sc2c2ccccc21	0	?	?	0	0
CCCC(c1nnnn1C(C)(C)CC)N(CCCO)Cc1cc2cc(C)cc(C)c2[nH]c1=O (stereo unspecified)	?	?	?	0	?
O=C(NCCCN1CCN(c2cccc(Cl)c2)CC1)C1(S(=O)(=O)c2ccc(Cl)cc2)CC1	0	?	?	0	0
SMILES	HT1080NT lethal	TDP1 cell noCPT	DT40 TDP1 CPT	IL1B secr inh	HT1080 IDH1KD tx
COC(=O)c1cn(Cc2cc(OC)ccc2OC)cc(F)c1=O	0	0	0	0	0
COc1ccccc1N1CCN(C(=O)COc2cc(C)cc3oc(=O)cc(C)c23)CC1	0	21µM	16µM	0	0
COc1cc(F)ccc1S(=O)(=O)N1CCN(C23CC4CC(CC(C4)C2)C3)CC1	0	0	0	0	0
CCCCNC(=O)C1(C)CCCCN1C(=O)c1cc(-c2ccccc2)cs1 (stereo unspecified)	0	8.2µM	13µM	0	?
CC1=C(C(=O)OCC2CCCCC2)C(c2ccc(Cl)cc2Cl)CC(=O)N1 (stereo unspecified)	-	21µM	?	-	-
CN(C)CCCNc1nc2cc(-c3ccc(F)cc3)sc2c(=O)n1C	?	18µM	18µM	0	16µM
CC1CC2(C)Oc3ccccc3CC2C(C)C1CNCCCN(C)C (stereo unspecified)	5.8µM	1.2µM	4.1µM	?	6.5µM
CO[C@H]1C=CO[C@@]2(C)Oc3c(C)c(O)c4c(O)c(c5c(nc6cc(C)ccn65)c4c3C2=O)NC(=O)/C(C)=C\C=C[C@H](C)[C@H](O)[C@@H](C)[C@@H](O)[C@@H](C)[C@H](OC(C)=O)[C@@H]1C	-	13.3µM	?	-	-
Cc1ccc(CNC(=O)C2CCN(C(=O)N3CC(C)Oc4ccc(Cl)cc43)CC2)cc1 (stereo unspecified)	-	18.4µM	?	-	-
COc1cccc(-c2cc(C(=O)Nc3ccc([N+](=O)[O-])cn3)c3ccccc3n2)c1	0	12µM	?	0	0
CCC(=O)Nc1c(-c2ccc(Cl)cc2)c(=O)c2ccccc2n1C	0	0	0	0	0
COC(=O)c1cc(Br)ccc1N(Cc1cc(OC)cc(OC)c1)S(C)(=O)=O	0	16µM	?	0	0
O=C(NC(=S)Nc1ccc(N2CCN(C(=O)c3ccccc3)CC2)cc1)c1cccs1	0	26µM	?	-60	0
C=CCC1C=CCC(CC=C)N1C(=O)c1ccccc1[N+](=O)[O-] (stereo unspecified)	0	?	13µM	0	0
CCC1CCCCN1CCCNC(=O)Cn1ncc2c(C)n(Cc3ccccc3Cl)c(C)c2c1=O (stereo unspecified)	0	18.4µM	18.4µM	0	0
Cc1ccccc1-n1c(SCc2c(C)noc2C)nnc1-c1ccncc1	0	0	0	0	0
COc1cc(C(=S)N2CCN(c3ccccc3Cl)CC2)cc(O)c1O	0	23µM	?	0	?
S=C1NCCOCCNC(=S)NCCOCCOCCOCCN1	0	0	0	0	0
CCCNC(=O)Cn1c(=O)cnc2ccccc21	0	0	0	0	0
CC(C)CN(C(=O)COC(=O)CSc1ccccc1F)c1c(N)n(Cc2ccccc2)c(=O)[nH]c1=O	0	0	0	0	0
CCN(CC)CCn1c(SCC(=O)Nc2cccc(OC)c2)nc2c(sc3ccccc32)c1=O	?	4.61µM	18.4µM	-78.6	?
Cc1cc(C)cc(OCCNC(=O)c2ccc(Br)cc2)c1	0	0	0	0	0
CC(C)(C)c1ccc(CC(=O)N2CCC2(C)C(=O)NS(=O)(=O)c2ccc3c(c2)CCO3)cc1 (stereo unspecified)	0	0	0	0	0
